Source: publication PMC7862700, “An all-to-all approach to the identification of sequence-specific readers for epigenetic DNA modifications on cytosine”

Tests used:
Experiment in all cases: DAPPL (digital affinity profiling via proximity ligation, sequencing); 10 mM Tris-HCl pH 7.5, 50 mM NaCl, 1 mM DTT, 4% glycerol, room temperature, 30 min; GST-TFs on glutathione beads, 16-mer random dsDNA library, 0.1% formaldehyde crosslink after washing; high values mean tight binding
[1] = target: T1, FLI1 (Homo sapiens, UniProt Q01543 1-452); conditions: protein: recombinant; tags: N-terminal GST; dsDNA, one strand shown
T1 sequence: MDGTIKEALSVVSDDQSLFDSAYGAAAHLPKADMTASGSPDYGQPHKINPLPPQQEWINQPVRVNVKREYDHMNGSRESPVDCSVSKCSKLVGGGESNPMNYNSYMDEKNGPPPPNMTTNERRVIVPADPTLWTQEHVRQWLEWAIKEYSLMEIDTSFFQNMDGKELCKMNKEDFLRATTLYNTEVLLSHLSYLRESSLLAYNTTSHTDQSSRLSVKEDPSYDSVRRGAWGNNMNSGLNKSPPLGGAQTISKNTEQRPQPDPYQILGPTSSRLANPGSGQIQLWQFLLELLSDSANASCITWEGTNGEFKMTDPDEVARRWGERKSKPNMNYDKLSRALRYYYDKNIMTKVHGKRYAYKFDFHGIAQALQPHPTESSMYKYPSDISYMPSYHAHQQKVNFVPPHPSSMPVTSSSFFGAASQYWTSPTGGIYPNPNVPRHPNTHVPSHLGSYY
In short: (§1)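 In yeast, human transcription factors were expressed with a GST fusion, then pulled down on glutathione beads and given DNA barcodes. Pooled with a tag-only sample, they were exposed to 200 nmole of a 16-mer random double-stranded DNA library (Tris/NaCl/DTT/glycerol buffer, room temperature, 30 min), washed, crosslinked with 0.1% formaldehyde, proximity-ligated using BsaI/T4 ligase for 1 h at 37 °C, PCR-amplified and read on an Illumina NextSeq500. Each hexamer's frequency of reads for a factor, divided by the matching frequency for the tag-only sample, gives the binding signal.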

[2] = target: T2, ELK1 (Homo sapiens, UniProt P19419 1-428); conditions: protein: recombinant; tags: N-terminal GST; dsDNA, one strand shown
T2 sequence: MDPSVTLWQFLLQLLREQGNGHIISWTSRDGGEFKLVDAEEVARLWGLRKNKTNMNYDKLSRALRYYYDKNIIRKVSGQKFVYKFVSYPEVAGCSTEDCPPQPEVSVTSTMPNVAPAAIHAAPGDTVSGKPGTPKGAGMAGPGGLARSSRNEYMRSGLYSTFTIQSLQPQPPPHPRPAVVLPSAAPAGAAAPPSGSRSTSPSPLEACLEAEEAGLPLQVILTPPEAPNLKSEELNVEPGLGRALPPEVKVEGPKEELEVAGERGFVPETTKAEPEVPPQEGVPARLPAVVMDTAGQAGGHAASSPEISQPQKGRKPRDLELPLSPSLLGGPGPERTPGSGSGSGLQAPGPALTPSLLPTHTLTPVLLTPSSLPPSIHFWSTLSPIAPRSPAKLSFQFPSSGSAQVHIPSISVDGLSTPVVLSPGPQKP
In short: as §1

[3] = target: T3, GABPA (Homo sapiens, UniProt Q06546 1-454); conditions: protein: recombinant; tags: N-terminal GST; dsDNA, one strand shown
T3 sequence: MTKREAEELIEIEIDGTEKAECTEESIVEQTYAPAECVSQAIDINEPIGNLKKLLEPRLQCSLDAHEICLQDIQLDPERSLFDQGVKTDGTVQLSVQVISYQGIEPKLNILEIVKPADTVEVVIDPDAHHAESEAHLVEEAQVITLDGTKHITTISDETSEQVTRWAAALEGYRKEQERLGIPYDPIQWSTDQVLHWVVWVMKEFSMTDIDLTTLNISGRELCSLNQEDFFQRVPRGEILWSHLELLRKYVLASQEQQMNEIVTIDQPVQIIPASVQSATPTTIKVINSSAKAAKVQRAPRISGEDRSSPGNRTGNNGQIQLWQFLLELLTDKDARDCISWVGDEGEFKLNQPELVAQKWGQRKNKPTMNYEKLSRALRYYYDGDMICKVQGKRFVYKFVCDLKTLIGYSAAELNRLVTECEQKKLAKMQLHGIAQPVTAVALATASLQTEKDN
In short: as §1

[4] = target: T4, ERG (Homo sapiens, UniProt P11308 1-479); conditions: protein: recombinant; tags: N-terminal GST; dsDNA, one strand shown
T4 sequence: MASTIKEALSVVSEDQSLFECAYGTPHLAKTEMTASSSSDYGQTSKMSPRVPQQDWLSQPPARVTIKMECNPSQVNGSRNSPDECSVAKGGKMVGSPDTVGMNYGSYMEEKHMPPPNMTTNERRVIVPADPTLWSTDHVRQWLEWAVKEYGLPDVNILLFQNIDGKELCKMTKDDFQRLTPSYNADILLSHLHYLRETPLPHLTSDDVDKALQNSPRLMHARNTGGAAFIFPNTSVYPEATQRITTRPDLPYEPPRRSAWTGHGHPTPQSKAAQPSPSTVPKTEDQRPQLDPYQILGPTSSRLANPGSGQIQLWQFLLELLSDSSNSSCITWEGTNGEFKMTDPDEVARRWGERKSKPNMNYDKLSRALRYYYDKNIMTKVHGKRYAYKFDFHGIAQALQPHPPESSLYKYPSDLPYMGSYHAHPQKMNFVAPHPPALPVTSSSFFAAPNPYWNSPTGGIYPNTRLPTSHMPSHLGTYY
In short: as §1

[5] = target: ELF1 (Homo sapiens, UniProt P32519 1-619); conditions: protein: recombinant; tags: N-terminal GST; dsDNA, one strand shown
Sequence of ELF1 (P32519 whole entry): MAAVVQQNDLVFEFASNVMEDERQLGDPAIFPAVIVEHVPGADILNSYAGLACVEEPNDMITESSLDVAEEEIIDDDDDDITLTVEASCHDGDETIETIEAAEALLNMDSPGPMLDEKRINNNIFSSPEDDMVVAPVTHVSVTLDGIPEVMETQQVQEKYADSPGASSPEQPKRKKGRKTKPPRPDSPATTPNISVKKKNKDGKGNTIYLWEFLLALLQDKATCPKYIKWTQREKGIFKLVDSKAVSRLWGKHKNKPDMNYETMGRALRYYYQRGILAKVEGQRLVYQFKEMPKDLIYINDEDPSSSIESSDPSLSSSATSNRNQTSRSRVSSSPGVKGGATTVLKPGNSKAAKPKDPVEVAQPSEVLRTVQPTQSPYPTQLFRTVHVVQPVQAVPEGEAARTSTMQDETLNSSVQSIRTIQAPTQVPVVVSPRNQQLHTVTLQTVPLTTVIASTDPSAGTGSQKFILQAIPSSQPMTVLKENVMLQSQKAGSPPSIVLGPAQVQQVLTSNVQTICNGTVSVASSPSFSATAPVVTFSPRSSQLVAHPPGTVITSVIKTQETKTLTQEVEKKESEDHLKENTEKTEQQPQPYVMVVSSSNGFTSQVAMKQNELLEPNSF
In short: as §1

[6] = target: T5, EHF (Homo sapiens, UniProt Q9NZC4 1-300); conditions: protein: recombinant; tags: N-terminal GST; dsDNA, one strand shown
T5 sequence: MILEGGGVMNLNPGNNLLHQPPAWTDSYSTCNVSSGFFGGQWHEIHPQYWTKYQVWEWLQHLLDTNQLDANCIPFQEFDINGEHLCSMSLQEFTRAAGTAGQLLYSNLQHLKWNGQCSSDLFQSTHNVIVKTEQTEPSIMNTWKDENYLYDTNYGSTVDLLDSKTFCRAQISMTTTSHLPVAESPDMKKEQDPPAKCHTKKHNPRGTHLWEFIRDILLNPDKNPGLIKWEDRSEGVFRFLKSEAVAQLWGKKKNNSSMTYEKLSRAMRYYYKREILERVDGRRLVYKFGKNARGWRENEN
In short: as §1

[7] = target: SPI1 (Homo sapiens, UniProt P17947 1-270); conditions: protein: recombinant; tags: N-terminal GST; dsDNA, one strand shown
In short: as §1

[8] = target: SPIB (Homo sapiens, UniProt Q01892 1-262); conditions: protein: recombinant; tags: N-terminal GST; dsDNA, one strand shown
Sequence of SPIB (Q01892 whole entry): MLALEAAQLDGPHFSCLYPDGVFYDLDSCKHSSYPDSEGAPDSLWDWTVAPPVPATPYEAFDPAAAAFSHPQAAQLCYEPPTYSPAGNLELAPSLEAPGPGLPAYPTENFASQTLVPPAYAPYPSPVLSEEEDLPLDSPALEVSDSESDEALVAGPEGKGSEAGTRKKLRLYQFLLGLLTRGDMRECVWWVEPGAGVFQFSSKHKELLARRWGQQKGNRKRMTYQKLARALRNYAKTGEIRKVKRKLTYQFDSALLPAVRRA
In short: as §1

[9] = target: T6, ELK3 (Homo sapiens, UniProt P41970 1-407); conditions: protein: recombinant; tags: N-terminal GST; dsDNA, one strand shown
T6 sequence: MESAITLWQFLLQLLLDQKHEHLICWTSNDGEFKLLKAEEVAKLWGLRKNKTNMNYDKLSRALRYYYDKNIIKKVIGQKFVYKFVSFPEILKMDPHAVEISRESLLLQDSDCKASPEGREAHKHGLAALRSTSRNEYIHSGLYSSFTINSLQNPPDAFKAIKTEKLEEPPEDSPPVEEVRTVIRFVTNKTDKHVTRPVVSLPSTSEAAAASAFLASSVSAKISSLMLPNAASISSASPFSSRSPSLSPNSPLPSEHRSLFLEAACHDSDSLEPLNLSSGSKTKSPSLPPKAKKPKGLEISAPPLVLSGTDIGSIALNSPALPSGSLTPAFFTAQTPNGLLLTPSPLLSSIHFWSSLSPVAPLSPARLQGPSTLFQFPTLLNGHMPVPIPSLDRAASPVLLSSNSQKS
In short: as §1

[10] = target: T7, FEV (Homo sapiens, UniProt Q99581 1-238); conditions: protein: recombinant; tags: N-terminal GST; dsDNA, one strand shown
T7 sequence: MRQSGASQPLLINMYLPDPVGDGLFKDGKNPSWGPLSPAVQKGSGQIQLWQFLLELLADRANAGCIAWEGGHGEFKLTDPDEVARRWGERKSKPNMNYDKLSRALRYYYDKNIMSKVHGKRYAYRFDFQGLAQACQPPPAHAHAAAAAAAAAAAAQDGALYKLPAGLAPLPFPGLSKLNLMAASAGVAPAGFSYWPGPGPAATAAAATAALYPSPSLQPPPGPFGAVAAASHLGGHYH
In short: as §1

[11] = target: ETV5 (Homo sapiens, UniProt P41161 1-510); conditions: protein: recombinant; tags: N-terminal GST; dsDNA, one strand shown
Sequence of ETV5 (P41161 whole entry): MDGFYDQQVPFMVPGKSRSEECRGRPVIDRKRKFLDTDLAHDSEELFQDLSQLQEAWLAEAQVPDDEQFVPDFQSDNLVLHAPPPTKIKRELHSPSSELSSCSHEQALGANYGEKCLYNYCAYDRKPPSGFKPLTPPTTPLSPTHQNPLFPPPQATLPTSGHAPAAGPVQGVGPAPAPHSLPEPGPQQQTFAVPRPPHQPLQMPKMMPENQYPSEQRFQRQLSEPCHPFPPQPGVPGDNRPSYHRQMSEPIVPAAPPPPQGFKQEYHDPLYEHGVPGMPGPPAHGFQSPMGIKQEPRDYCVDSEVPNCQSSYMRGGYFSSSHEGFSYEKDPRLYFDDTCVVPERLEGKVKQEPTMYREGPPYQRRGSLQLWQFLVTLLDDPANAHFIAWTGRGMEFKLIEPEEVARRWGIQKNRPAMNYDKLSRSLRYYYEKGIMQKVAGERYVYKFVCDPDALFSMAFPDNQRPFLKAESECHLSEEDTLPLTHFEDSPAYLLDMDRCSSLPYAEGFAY
In short: as §1

[12] = target: HSF1 (Homo sapiens, UniProt Q00613 1-529); conditions: protein: recombinant; tags: N-terminal GST; chain copies: 3; dsDNA, one strand shown
Sequence of HSF1 (Q00613 whole entry): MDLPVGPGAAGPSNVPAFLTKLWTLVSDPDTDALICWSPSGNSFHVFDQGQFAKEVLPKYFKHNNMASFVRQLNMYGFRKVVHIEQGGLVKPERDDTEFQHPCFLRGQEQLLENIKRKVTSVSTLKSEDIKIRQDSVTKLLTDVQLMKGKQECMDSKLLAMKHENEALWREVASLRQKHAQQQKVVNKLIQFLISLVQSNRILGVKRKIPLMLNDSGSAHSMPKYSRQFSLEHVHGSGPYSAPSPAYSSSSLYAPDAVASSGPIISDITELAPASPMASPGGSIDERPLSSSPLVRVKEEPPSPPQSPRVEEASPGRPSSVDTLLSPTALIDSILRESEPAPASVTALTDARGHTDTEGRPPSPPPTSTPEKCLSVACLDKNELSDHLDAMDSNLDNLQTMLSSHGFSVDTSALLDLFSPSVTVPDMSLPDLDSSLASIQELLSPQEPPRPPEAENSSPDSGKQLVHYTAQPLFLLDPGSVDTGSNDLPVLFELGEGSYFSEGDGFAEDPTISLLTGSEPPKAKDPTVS
In short: as §1

[13] = target: T8, SPIC (Homo sapiens, UniProt Q8N5J4 1-248); conditions: protein: recombinant; tags: N-terminal GST; dsDNA, one strand shown
T8 sequence: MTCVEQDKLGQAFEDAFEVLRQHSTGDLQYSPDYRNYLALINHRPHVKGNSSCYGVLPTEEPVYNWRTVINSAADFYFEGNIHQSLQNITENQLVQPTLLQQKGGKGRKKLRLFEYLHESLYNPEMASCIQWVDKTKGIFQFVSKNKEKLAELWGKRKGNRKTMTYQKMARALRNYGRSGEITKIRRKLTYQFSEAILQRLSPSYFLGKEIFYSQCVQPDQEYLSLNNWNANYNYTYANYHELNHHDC
In short: as §1

[14] = target: ELF4 (Homo sapiens, UniProt Q99607 1-663); conditions: protein: recombinant; tags: N-terminal GST; dsDNA, one strand shown
Sequence of ELF4 (Q99607 whole entry): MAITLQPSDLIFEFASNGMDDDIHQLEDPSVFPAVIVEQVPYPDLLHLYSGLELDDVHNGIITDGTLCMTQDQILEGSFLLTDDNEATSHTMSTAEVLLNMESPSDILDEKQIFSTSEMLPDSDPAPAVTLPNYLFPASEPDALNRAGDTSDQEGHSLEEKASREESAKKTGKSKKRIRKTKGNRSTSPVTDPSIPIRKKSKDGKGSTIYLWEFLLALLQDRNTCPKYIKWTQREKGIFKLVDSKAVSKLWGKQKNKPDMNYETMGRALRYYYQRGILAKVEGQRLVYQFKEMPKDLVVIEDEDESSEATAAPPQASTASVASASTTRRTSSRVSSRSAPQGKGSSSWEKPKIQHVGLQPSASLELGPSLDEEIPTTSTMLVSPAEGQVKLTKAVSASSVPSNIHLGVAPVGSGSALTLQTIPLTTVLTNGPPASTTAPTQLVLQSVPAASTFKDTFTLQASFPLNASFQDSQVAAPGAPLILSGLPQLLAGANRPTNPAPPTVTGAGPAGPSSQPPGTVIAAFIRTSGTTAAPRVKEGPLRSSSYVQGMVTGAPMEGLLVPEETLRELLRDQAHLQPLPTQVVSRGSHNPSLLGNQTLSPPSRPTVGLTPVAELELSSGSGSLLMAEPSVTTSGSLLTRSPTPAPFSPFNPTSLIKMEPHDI
In short: as §1

[15] = target: T9, ELK4 (Homo sapiens, UniProt P28324-2 1-405); conditions: protein: recombinant; tags: N-terminal GST; dsDNA, one strand shown
T9 sequence: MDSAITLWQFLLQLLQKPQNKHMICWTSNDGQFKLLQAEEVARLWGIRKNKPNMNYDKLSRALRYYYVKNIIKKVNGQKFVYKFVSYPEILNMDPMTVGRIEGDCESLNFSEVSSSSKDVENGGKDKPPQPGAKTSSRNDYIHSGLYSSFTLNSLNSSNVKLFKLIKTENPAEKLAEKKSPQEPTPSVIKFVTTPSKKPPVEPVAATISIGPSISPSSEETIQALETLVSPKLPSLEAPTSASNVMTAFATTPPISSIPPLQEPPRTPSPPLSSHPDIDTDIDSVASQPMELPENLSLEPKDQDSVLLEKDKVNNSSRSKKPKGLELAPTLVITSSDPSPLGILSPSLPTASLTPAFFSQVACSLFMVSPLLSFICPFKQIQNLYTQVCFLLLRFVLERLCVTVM
In short: as §1

[16] = target: T10, ETV2 (Homo sapiens, UniProt O00321 1-342); conditions: protein: recombinant; tags: N-terminal GST; dsDNA, one strand shown
T10 sequence: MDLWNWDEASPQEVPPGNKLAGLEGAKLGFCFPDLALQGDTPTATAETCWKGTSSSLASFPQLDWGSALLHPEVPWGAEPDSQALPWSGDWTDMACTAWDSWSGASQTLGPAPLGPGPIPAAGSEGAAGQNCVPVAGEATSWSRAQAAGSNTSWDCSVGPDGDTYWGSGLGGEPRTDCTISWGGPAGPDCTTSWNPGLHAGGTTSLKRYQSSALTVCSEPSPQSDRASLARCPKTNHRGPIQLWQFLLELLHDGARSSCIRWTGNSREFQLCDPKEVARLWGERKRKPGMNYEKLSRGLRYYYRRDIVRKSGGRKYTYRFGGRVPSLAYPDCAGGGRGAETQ
In short: as §1

[17] = target: T11, ELF3 (Homo sapiens, UniProt P78545 1-371); conditions: protein: recombinant; tags: N-terminal GST; dsDNA, one strand shown
T11 sequence: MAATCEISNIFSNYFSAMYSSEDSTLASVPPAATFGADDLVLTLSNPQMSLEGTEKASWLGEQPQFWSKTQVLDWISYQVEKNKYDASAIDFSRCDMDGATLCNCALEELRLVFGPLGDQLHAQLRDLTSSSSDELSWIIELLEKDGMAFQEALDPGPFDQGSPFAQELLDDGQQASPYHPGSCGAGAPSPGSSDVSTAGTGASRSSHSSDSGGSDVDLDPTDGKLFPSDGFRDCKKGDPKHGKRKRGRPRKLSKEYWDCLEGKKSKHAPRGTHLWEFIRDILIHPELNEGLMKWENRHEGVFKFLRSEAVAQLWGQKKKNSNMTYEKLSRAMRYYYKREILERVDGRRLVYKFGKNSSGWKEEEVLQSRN
In short: as §1

[18] = target: CRX (Homo sapiens, UniProt O43186 1-299); conditions: protein: recombinant; tags: N-terminal GST; dsDNA, one strand shown
Sequence of CRX (O43186 whole entry): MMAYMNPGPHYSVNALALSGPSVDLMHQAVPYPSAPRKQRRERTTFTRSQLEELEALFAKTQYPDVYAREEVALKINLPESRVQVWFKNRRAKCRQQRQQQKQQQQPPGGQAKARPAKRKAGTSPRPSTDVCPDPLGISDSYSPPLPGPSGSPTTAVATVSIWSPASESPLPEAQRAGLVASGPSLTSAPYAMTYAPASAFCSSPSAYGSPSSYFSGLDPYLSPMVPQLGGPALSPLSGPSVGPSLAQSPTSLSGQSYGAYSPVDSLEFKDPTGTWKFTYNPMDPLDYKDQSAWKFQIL
In short: as §1

[19] = target: ETV1 (Homo sapiens, UniProt P50549 1-477); conditions: protein: recombinant; tags: N-terminal GST; dsDNA, one strand shown
Sequence of ETV1 (P50549 whole entry): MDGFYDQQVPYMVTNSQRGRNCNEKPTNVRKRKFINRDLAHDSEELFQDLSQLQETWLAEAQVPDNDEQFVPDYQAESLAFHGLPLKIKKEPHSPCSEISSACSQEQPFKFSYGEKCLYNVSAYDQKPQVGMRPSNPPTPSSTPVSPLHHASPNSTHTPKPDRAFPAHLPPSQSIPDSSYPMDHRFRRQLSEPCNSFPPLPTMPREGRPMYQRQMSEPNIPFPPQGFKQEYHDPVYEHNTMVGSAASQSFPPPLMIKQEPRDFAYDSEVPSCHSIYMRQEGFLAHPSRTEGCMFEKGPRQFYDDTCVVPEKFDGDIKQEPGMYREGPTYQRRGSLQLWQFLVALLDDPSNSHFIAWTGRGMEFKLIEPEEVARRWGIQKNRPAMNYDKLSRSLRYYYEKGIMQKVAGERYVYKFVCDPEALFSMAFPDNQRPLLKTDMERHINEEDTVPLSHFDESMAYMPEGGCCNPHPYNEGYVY
In short: as §1

Sequence: TCACCA
- binding signal [1]: 1.18 fold enrichment (6-mer frequency, TF over GST control)
- binding signal [2]: 1.23 fold enrichment (6-mer frequency, TF over GST control)
- binding signal [3]: 1.12 fold enrichment (6-mer frequency, TF over GST control)
- binding signal [4]: 1.14 fold enrichment (6-mer frequency, TF over GST control)
- binding signal [5]: 1.18 fold enrichment (6-mer frequency, TF over GST control)
- binding signal [6]: 1.06 fold enrichment (6-mer frequency, TF over GST control)
- binding signal [7]: 1.21 fold enrichment (6-mer frequency, TF over GST control)
- binding signal [8]: 1.2 fold enrichment (6-mer frequency, TF over GST control)
- binding signal [9]: 1.22 fold enrichment (6-mer frequency, TF over GST control)
- binding signal [10]: 1.16 fold enrichment (6-mer frequency, TF over GST control)
- binding signal [11]: 1.12 fold enrichment (6-mer frequency, TF over GST control)
- binding signal [12]: 1.01 fold enrichment (6-mer frequency, TF over GST control)
- binding signal [13]: 1.19 fold enrichment (6-mer frequency, TF over GST control)
- binding signal [14]: 1.25 fold enrichment (6-mer frequency, TF over GST control)
- binding signal [15]: 1.21 fold enrichment (6-mer frequency, TF over GST control)
- binding signal [16]: 1.32 fold enrichment (6-mer frequency, TF over GST control)
- binding signal [17]: 1.39 fold enrichment (6-mer frequency, TF over GST control)
- binding signal [18]: 1.04 fold enrichment (6-mer frequency, TF over GST control)
- binding signal [19]: 1.13 fold enrichment (6-mer frequency, TF over GST control)
